Unmarked numbers belong to inactive results. No rule for the calls is given here.
Test system: Phorbol Ester
Assay: selectivity profile across receptors and CYP450s – biochemical, Ricerca HitProfilingScreen, CYP450, set 2, selectivity assay for S1P4 agonist project, profiling panel (AID 540332)
Settings: at 30 µM; stronger effect = higher value

Question: `COCCN=C1S/C(=C\c2cc(C)n(-c3ccc(F)cc3F)c2C)C(=O)N1C` was tested. Which inhibition did it give?
Answer: 2%

— PubChem BioAssay AID540332 (The Scripps Research Institute Molecular Screening Center, 2011)
